Structures are written as SMILES.
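Also: KINOMEscan kinase panel screen.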

For one test, the system named is T1, YANK2.
T1 construct: gene STK32B
As to conditions: concentration: 1 μM,replicates: in singlicate; n = 1.
Regarding `Cl.Cl.NC[C@H](CC1CCCCC1)NC(=O)c1cc(Br)c(-c2ccnc3[nH]ccc23)s1` [GSK1581427], the “%Inh” value is reported as 0%.

As to `C[C@@H](Oc1cc(-c2cnn(C3CCNCC3)c2)cnc1N)c1c(Cl)ccc(F)c1Cl`, the “%Inh” value came out at 0%.

In the case of `C=CC(=O)Nc1cc2c(Nc3ccc(F)c(Cl)c3)ncnc2cc1OCCCN1CCOCC1` [GW781483], the “%Inh” value is reported as 0%.

For the molecule `Cl.Oc1cc(-c2nc(-c3ccccc3)[nH]c2-c2ccncc2)ccc1Cl` [SB-386023], the “%Inh” value came out at 26%.

Regarding `Cc1n[nH]c2ccc(-c3cc(OC[C@@H](N)Cc4ccccc4)cnc3-c3ccoc3)cc12.O=C(O)C(F)(F)F.O=C(O)C(F)(F)F` [GSK507358], the “%Inh” value was determined as 90.5%.

In the case of `Cc1occc1-c1nc(N)c(OC[C@@H](N)Cc2c[nH]c3ccccc23)cc1-c1cc2c(C)n[nH]c2cn1` [GSK1660450], the “%Inh” value is 95.2%.

In the case of `Cc1cc(C(=O)Nc2ccc(Oc3ccc4nc(NC(=O)C5CC5)cn4n3)cc2)nn1-c1ccccc1`, the “%Inh” value is listed as 3%.

The subject of the next test is T2, YANK3.
T2 construct: gene STK32C
The note with it: concentration: 1 μM,replicates: in singlicate; n = 1.
As to `CC(C)N1C(=O)Cc2cc(Nc3ncc(C(F)(F)F)c(NCc4cccc(S(C)(=O)=O)c4)n3)ccc21`, the “%Inh” value was determined as 0%.

For the molecule `CN(C)CC(O)COc1ccc(Nc2nccc(-c3cnn4nc(N5CCOCC5)ccc34)n2)cc1` (stereo not shown) [GW767488], the “%Inh” value worked out at 0%.

As to `Cl.Cl.Nc1nc(-c2ccc3c(N)n[nH]c3c2)cc(N2CCCC(NC(=O)c3ccccc3)C2)n1` (stereo not shown) [GSK2286775], the “%Inh” value is listed as 0%.

Consider `Cc1cc2cn[nH]c2cc1-c1cccc2c(N)c(C(N)=O)nnc12`, for which the “%Inh” value stood at 0%.

In the case of `CN(C)CCOc1ccc(-c2cc(-c3c[nH]nc3-c3ccccn3)ccn2)cc1` [GW835314], the “%Inh” value came to 0%.

Consider `COc1ccc(C[C@@H](CN)NC(=O)c2cc(Br)c(-c3ccnc4[nH]ccc34)s2)cc1.Cl.Cl` [GSK1389063], for which the “%Inh” value was determined as 50%.

Take `CNC(=O)c1ccccc1Sc1ccc2c(/C=C/c3ccccn3)n[nH]c2c1`: the “%Inh” value amounted to 0%.

As for `CCn1c(-c2nonc2N)nc2c(C#CC(C)(C)O)nc(OCCN)cc21.Cl.Cl` [GSK902056], the “%Inh” value was found to be 35%.

For the molecule `Cc1ccc(-n2nc(C(C)(C)C)cc2NC(=O)Nc2ccc(OCCN3CCOCC3)c3ccccc23)cc1` [GW839464], the “%Inh” value stood at 0%.

With `Nc1nc(Nc2ccccc2)cc(-c2ccc3c(N)n[nH]c3c2)n1` [GSK2225749], the “%Inh” value is listed as 6%.

Consider `CCN(CC)CCCCNc1ncc2cc(-c3c(Cl)cccc3Cl)c(NC(=O)NC(C)(C)C)nc2n1`, for which the “%Inh” value is 0%.

`C[C@@H]1CCN(C(=O)CC#N)C[C@@H]1N(C)c1ncnc2[nH]ccc12`: the “%Inh” value is reported as 0%.

`O=C(NCCNc1ccnc(NCc2ccc(F)cc2)n1)c1cc2ccccc2s1` [GSK1379944]: the “%Inh” value stood at 7%.

In the case of `C[C@H]1Oc2cc(cnc2N)-c2c(nn(C)c2C#N)CN(C)C(=O)c2ccc(F)cc21`, the “%Inh” value stood at 3%.

With `Cl.Cl.NC[C@H](Cc1ccc(C(F)(F)F)cc1)NC(=O)c1cc(Br)c(-c2ccnc3[nH]ccc23)s1` [GSK1487252], the “%Inh” value turned out to be 13%.

On to `Cc1ccc2c(-c3ccncc3)c(-c3ccc(F)cc3)nn2c1.Cl` [GW461484], for which the “%Inh” value turned out to be 12%.

As for `NC(=O)c1cc(-c2ccccc2)cc2c(C3CCNCC3)c[nH]c12` [GSK301362], the “%Inh” value was 26%.

As to `CC(C)Nc1cc(-c2ccc3c(N)n[nH]c3c2)nc(N)n1` [GSK2221681], the “%Inh” value turned out to be 2%.

As for `O=C(NCCCN1CCOC1=O)c1cnc(NCc2cc(Cl)ccc2Cl)nc1NC1CCCC1`, the “%Inh” value was determined as 2%.

In the case of `Cl.Cl.NC[C@H](CC1CCCCC1)NC(=O)c1cc(Br)c(-c2ccnc3[nH]ccc23)s1` [GSK1581427], the “%Inh” value is given as 18%.

For the molecule `CCN(CC)CCOc1ccc(Nc2ncc3cc(-c4c(Cl)cccc4Cl)c(=O)n(C)c3n2)cc1` [SB-601273], the “%Inh” value worked out at 27%.

As for `C[C@@H](Oc1cc(-c2cnn(C3CCNCC3)c2)cnc1N)c1c(Cl)ccc(F)c1Cl`, the “%Inh” value worked out at 0%.

`C=CC(=O)Nc1cc2c(Nc3ccc(F)c(Cl)c3)ncnc2cc1OCCCN1CCOCC1` [GW781483]: the “%Inh” value was 0%.

For `Cl.Oc1cc(-c2nc(-c3ccccc3)[nH]c2-c2ccncc2)ccc1Cl` [SB-386023], the “%Inh” value turned out to be 0%.

Consider `Cc1n[nH]c2ccc(-c3cc(OC[C@@H](N)Cc4ccccc4)cnc3-c3ccoc3)cc12.O=C(O)C(F)(F)F.O=C(O)C(F)(F)F` [GSK507358], for which the “%Inh” value is 47%.

In the case of `Cc1occc1-c1nc(N)c(OC[C@@H](N)Cc2c[nH]c3ccccc23)cc1-c1cc2c(C)n[nH]c2cn1` [GSK1660450], the “%Inh” value was 93.1%.

In the case of `Cc1cc(C(=O)Nc2ccc(Oc3ccc4nc(NC(=O)C5CC5)cn4n3)cc2)nn1-c1ccccc1`, the “%Inh” value turned out to be 0%.

The values above are taken from article PMC5540273 (PLoS ONE, 2017).
